Results on 3 compounds are retold here after PubChem BioAssay (EPA / NIEHS).

The source made the active and inactive calls. The calls were made as follows: active = hit-call score of the fitted dose curve at least 0.9, where 1 is the maximum; inactive = score below 0.9.

Read-out in assay [1]: C-C motif chemokine 2 (Homo sapiens) (UniProt P13500)
In words: BSK_KF3CT_MCP1: BioMAP Diversity Plus: KF3CT Assay for Monocyte Chemoattractant Protein 1 (MCP1/CCL2) Biomarker Activity (AID 2283073). Particulars: primary human keratinocytes with fibroblasts; actives raise or lower the signal. An outline of the steps:
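ELISA readout of MCP-1 after 24 h chemical dosing of a human skin primary co-culture of keratinocytes and foreskin fibroblasts. Activity was fitted in both directions against DMSO.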

Read-out in assay [2]: Matrix Metallopeptidase 9 (MMP9), MMP9 (gene 4318)
In words: BSK_KF3CT_MMP9: BioMAP Diversity Plus: KF3CT Assay for Matrix Metallopeptidase 9 (MMP9) Biomarker Activity (AID 2283074).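 As to AC50: MMP9 protein level quantified by ELISA in the co-culture.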 The conditions noted are these: primary human keratinocytes with fibroblasts; actives raise or lower the signal. Summed up:
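Human keratinocyte and foreskin fibroblast co-culture exposed to chemicals for 24 h; MMP9 biomarker measured by ELISA, bidirectional fitting relative to DMSO; cytotoxicity tracked by SRB total protein staining in parallel cultures.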

Read-out in assay [3]: urokinase plasminogen activator (uPA), PLAU (gene 5328)
The assay can be described thus: BSK_KF3CT_uPA: BioMAP Diversity Plus: KF3CT Assay for urokinase plasminogen activator (uPA) Biomarker Activity (AID 2283075). The conditions noted are these: primary human keratinocytes with fibroblasts; actives raise or lower the signal. An outline of the steps: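 Primary human keratinocyte/foreskin fibroblast co-culture exposed to chemical; uPA measured by ELISA at 24 h. Bidirectional fit versus DMSO, with parallel SRB total-protein staining for cytotoxicity.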

Read-out in assay [4]: CD40, CD40 (gene 958)
The assay can be described thus: BSK_LPS_CD40: BioMAP Diversity Plus: LPS Assay for CD40 Biomarker Activity (AID 2283076). Particulars: primary human HUVEC with PBMC; actives raise or lower the signal. Summed up: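 Cells were dosed, incubated 24 h, then assayed for CD40 by ELISA. Gain or loss of signal was analysed relative to DMSO controls. The culture paired human umbilical vein endothelium with peripheral blood mononuclear cells.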

Read-out in assay [5]: E-selectin (Homo sapiens) (UniProt P16581)
In words: BSK_LPS_Eselectin: BioMAP Diversity Plus: LPS Assay for Eselectin Biomarker Activity (AID 2283077). Particulars: primary human HUVEC with PBMC; actives raise or lower the signal. An outline of the steps: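 Primary human vascular co-culture (endothelium plus PBMC) was dosed with chemical, then E-selectin quantified by ELISA at 24 h. Endpoint values derive from bidirectional curve fitting relative to DMSO.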

Read-out in assay [6]: Interleukin-8 (IL8), CXCL8 (gene 3576)
In words: BSK_LPS_IL8: BioMAP Diversity Plus: LPS Assay for Interleukin-8 (IL8) Biomarker Activity (AID 2283078). The conditions noted are these: primary human HUVEC with PBMC; actives raise or lower the signal. An outline of the steps: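 Readout is IL-8 by ELISA, taken 24 h after compounds were added to LPS-stimulated endothelial/PBMC co-cultures. Both increases and decreases relative to DMSO control were scored through bidirectional fitting.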

A short description of assay [7]: BSK_LPS_SRB: Viability Assessment in the BioMAP Diversity Plus: LPS Assay (AID 2283079).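 Also: total protein by sulforhodamine B absorbance as a cytotoxicity measure; measured one day after compound addition.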 Particulars: primary human HUVEC with PBMC. Summed up: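 Readout is SRB absorbance at 560 nm (0.1% stain, TCA-fixed parallel cultures) as a total-protein cytotoxicity measure. Cells: primary human umbilical vein endothelium plus peripheral blood mononuclear cells, 24 h after chemical exposure; DMSO served as baseline.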

Read-out in assay [8]: Interleukin-1 alpha (IL1a), IL1A (gene 3552)
In words: BSK_LPS_IL1a: BioMAP Diversity Plus: LPS Assay for Interleukin-1 alpha (IL1a) Biomarker Activity (AID 2283080). Particulars: primary human HUVEC with PBMC; actives raise or lower the signal. Summed up: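 ELISA read-out of IL-1 alpha from a human primary vascular co-culture (endothelium plus PBMC) under LPS, sampled 24 hours post-dosing. Activity was fitted in both directions relative to DMSO controls.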

Read-out in assay [9]: Monocyte Chemoattractant Protein-1 (MCP1), CCL2 (gene 6347)
The assay can be described thus: BSK_LPS_MCP1: BioMAP Diversity Plus: LPS Assay for Monocyte Chemoattractant Protein-1 (MCP1) Biomarker Activity (AID 2283081).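 As to AC50: secreted MCP-1 protein quantified by ELISA in culture supernatant.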 Particulars: primary human HUVEC with PBMC; actives raise or lower the signal. An outline of the steps:
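Human endothelial–PBMC co-cultures were dosed with chemical, then LPS-driven MCP-1 levels were quantified by ELISA at 24 h. Activity in either direction was fitted versus DMSO negative control.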

Assay [10] is described as follows: BSK_LPS_PGE2: BioMAP Diversity Plus: LPS Assay for Prostaglandin E2 (PGE2) Biomarker Activity (AID 2283082). Particulars: primary human HUVEC with PBMC; actives raise or lower the signal. Summed up: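 HUVEC plus PBMC co-culture stimulated with LPS; secreted PGE2 quantified by ELISA 24 h after chemical dosing. Activity fitted bidirectionally against DMSO as negative control and baseline; parallel SRB total-protein staining served as cytotoxicity check.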

Read-out in assay [11]: Macrophage colony-stimulating factor (MCSF), CSF1 (gene 1435)
In words: BSK_LPS_MCSF: BioMAP Diversity Plus: LPS Assay for Macrophage colony-stimulating factor (MCSF) Biomarker Activity (AID 2283083). Particulars: primary human HUVEC with PBMC; actives raise or lower the signal. Summed up:
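ELISA readout of M-CSF after 24 h compound exposure in a human endothelial/PBMC co-culture. Activity, in either direction, is fitted relative to DMSO vehicle.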

Read-out in assay [12]: Tissue Factor, F3 (gene 2152)
In words: BSK_LPS_TissueFactor: BioMAP Diversity Plus: LPS Assay for Tissue Factor Biomarker Activity (AID 2283084). Particulars: primary human HUVEC with PBMC; actives raise or lower the signal. Summed up: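 ELISA signal for cell-surface Tissue Factor (CD142) was read 24 h after compound dosing of an LPS-stimulated human endothelial–PBMC primary co-culture. Gain or loss of signal was scored relative to DMSO.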

Read-out in assay [13]: Vascular cell adhesion molecule 1 (VCAM1), VCAM1 (gene 7412)
The assay can be described thus: BSK_LPS_VCAM1: BioMAP Diversity Plus: LPS Assay for Vascular cell adhesion molecule 1 (VCAM1) Biomarker Activity (AID 2283086). The conditions noted are these: primary human HUVEC with PBMC; actives raise or lower the signal. An outline of the steps: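 Human umbilical vein endothelial cells co-cultured with peripheral blood mononuclear cells under LPS stimulation were exposed to test chemical for 24 h. VCAM-1 levels were then measured by ELISA, with bidirectional curve fitting relative to DMSO as negative control and baseline.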

Read-out in another assay: CD38, CD38 (gene 952)
The assay can be described thus: BSK_SAg_CD38: BioMAP Diversity Plus: SAg Assay for CD38 Biomarker Activity (AID 2283087). The conditions noted are these: primary human HUVEC with PBMC; actives raise or lower the signal. Summed up: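 Fluorescence ELISA of cell-surface CD38 served as the read-out, with either increase or decrease fitted against DMSO controls. Cells were a human umbilical vein endothelium plus PBMC co-culture under SEB/TSST-1 stimulation, measured 24 h after dosing.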

Read-out in assay [14]: CD40, CD40 (gene 958)
The assay can be described thus: BSK_SAg_CD40: BioMAP Diversity Plus: SAg Assay for CD40 Biomarker Activity (AID 2283088). Particulars: primary human HUVEC with PBMC; actives raise or lower the signal. Summed up:
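Compounds were dosed onto a human primary endothelial–PBMC co-culture, and after 24 h CD40 was quantified by ELISA using a fluorescence signal. Activity in either direction was fitted relative to DMSO.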

Read-out in the next assay: CD69, CD69 (gene 969)
In words: BSK_SAg_CD69: BioMAP Diversity Plus: SAg Assay for CD69 Biomarker Activity (AID 2283089).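 As to AC50: cell surface CD69 protein quantified by ELISA with fluorescence detection.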 The conditions noted are these: primary human HUVEC with PBMC; actives raise or lower the signal. Summed up: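 HUVEC co-cultured with PBMC were dosed with chemical, and CD69 was measured by ELISA with fluorescence read-out 24 h later. Bidirectional curve fitting used DMSO as negative control and activity baseline.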

Read-out in assay [15]: Monocyte Chemoattractant Protein-1 (MCP1), CCL2 (gene 6347)
The assay can be described thus: BSK_SAg_MCP1: BioMAP Diversity Plus: SAg Assay for Monocyte Chemoattractant Protein-1 (MCP1) Biomarker Activity (AID 2283090). The conditions noted are these: primary human HUVEC with PBMC; actives raise or lower the signal. Summed up:
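MCP-1 levels in the endothelial–PBMC SAg co-culture were quantified by ELISA at 24 h post-dosing; both increases and decreases versus DMSO scored. Cytotoxicity monitored by SRB total protein in parallel cultures.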

Read-out in assay [16]: E-selectin (Homo sapiens) (UniProt P16581)
In words: BSK_SAg_Eselectin: BioMAP Diversity Plus: SAg Assay for Eselectin Biomarker Activity (AID 2283091). Particulars: primary human HUVEC with PBMC; actives raise or lower the signal. Summed up: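 Co-culture: HUVEC + PBMC. Dose compound; 24 h. ELISA for E-selectin. Bidirectional fit vs DMSO.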

Read-out in assay [17]: Monokine induced gamma interferon (MIG), CXCL9 (gene 4283)
The assay can be described thus: BSK_SAg_MIG: BioMAP Diversity Plus: SAg Assay for Monokine induced gamma interferon (MIG) Biomarker Activity (AID 2283092). The conditions noted are these: primary human HUVEC with PBMC; actives raise or lower the signal. Summed up:
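HUVEC plus human PBMC co-culture, chemicals dosed and MIG (CXCL9) quantified by ELISA at 24 h. Bidirectional curve fitting against DMSO as negative control and baseline, so both gain and loss of signal count as activity.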

E-selectin (Homo sapiens), sequence (P16581 whole entry, looked up): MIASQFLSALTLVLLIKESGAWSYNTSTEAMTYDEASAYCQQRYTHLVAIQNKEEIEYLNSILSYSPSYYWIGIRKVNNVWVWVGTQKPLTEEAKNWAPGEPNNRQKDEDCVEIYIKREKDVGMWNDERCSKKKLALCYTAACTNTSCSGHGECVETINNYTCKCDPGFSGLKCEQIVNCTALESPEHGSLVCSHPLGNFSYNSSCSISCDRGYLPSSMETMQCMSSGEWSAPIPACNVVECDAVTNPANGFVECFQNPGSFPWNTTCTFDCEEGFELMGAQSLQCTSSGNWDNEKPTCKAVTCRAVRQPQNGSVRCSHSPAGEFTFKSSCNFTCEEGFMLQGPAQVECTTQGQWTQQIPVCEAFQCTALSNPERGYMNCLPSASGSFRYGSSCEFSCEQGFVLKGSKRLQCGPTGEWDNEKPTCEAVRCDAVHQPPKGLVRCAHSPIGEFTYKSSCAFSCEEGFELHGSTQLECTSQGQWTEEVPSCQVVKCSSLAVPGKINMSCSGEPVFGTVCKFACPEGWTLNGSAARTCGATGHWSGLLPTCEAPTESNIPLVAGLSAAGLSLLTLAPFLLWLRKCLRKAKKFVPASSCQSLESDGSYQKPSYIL

As usually defined, the AC50 is the midpoint of the concentration-response curve, whichever way the signal moves. On to `O=C1C=CC(=O)c2ccccc21`, for which the AC50 is 3.45 µM (active) in assay [1]; 5.16 µM (active) in assay [2]; 2.86 µM (active) in [3]; 1.37 µM (active) with CD40, CD40 (gene 958) [4]; 1.44 µM (active) in [5]; 1.37 µM (active) in assay [6]. Also, the AC50 in [7] is 5.33 µM (active); in assay [8] it was 1.07 µM (active); in [9] it was 2.7 µM (active); in assay [11] it was 1.82 µM (active); in assay [12], 1.52 µM (active); in assay [13], 2 µM (active). Besides, the AC50 with CD38, CD38 (gene 952) was 1.04 µM (active); with CD40, CD40 (gene 958) [14], 2.17 µM (active); in the assay with CD69, CD69 (gene 969), 0.836 µM (active); in assay [15] it was 2.39 µM (active); in [16], 1.12 µM (active); in assay [17], 1.53 µM (active). Besides, the outcome in assay [10] was inactive.
For the compound `CCN(CC)C(=O)C(Cl)=C(C)OP(=O)(OC)OC`, the outcome was “inactive” in assay [1]; “inactive” in [2]; “inactive” in assay [3]; “inactive” with CD40, CD40 (gene 958) [4]; “inactive” in assay [5]; “inactive” in assay [6]. Moreover, the outcome in [7], in [8], in assay [9], in assay [10], in [11] and in assay [12] was inactive. The outcome is “inactive” in assay [13]; “inactive” with CD38, CD38 (gene 952); “inactive” with CD40, CD40 (gene 958) [14]; “inactive” in the assay with CD69, CD69 (gene 969); “inactive” in [15]; “inactive” in [16]. The outcome in [17] was inactive.
Consider `CC(C)O.CC(C)O.OCCN(CCO)CCO.OCCN(CCO)CCO.[Ti]`, for which the outcome in [1] was “inactive”; in [2] it was “inactive”; in assay [3], “inactive”; with CD40, CD40 (gene 958) [4] it was “inactive”; in assay [5] it was “inactive”; in [6], “inactive”. Besides, the result in assay [7], in assay [8], in assay [9], in [10], in assay [11] and in assay [13] was inactive. Further, the outcome with CD38, CD38 (gene 952) is “inactive”; in the assay with CD40, CD40 (gene 958) [14] it was “inactive”; with CD69, CD69 (gene 969), “inactive”; in assay [15], “inactive”; in [16] it was “inactive”; in assay [17], “inactive”. Also, in [12], the AC50 was 1.38 µM (active).
